# Inconclusive results are not listed. The source made the active and inactive calls. Calls come from the whole dose curve; as a rule, active = well fitted inhibition curve with a large enough effect; inconclusive = small, poorly fitted or top-dose-only effect; inactive = flat fitted curve, though single readings scatter.
# System: MCC-26
# Assay: qHTS assay to identify novel small-molecules to repurpose for Merkel cell carcinoma treatment (AID 1296009); note: nearly all actives have a fitted effect of over 60% in size
# Conditions: MCC and control cell lines, CellTiter-Glo viability, 72 h; series mostly up to 46 µM; activity change, negative = cytotoxicity: at the top concentration
# From the text: MCC is a rare and aggressive neuroendocrine skin cancer with limited treatment options. Approximately 80% of MCCs have the Merkel cell polyomavirus (MCPyV) DNA integrated into the host genome (virus-positive: VP-MCC) and viral oncogenes drive oncogenesis. The remaining MCCs are virus-negative (VN-MCC) and are caused by UV mutagenesis. To identify novel treatments for VP-MCC and/or VN-MCC we screened three VP-MCC cell lines (WAGA, MKL-1, MKL-2), three VN-MCC cell lines (MCC-13, MCC-26, UISO), and four immortalized, non-transformed control cell lines (HaCaT, HEK293T, CRL7250, NIH-3T3) against ~2,400 compounds in the NCGC Pharmaceutical Collection (NPC) and ~1,900 compounds in the Mechanism Interrogation PlatE (MiPE). Using cell viability as a readout (CellTiter-Glo assay) we found both overlapping and distinct drugs that can be repurposed for the treatment of VP-MCC and VN-MCC.
# A high-throughput screen was conducted in 1536-well white flat bottom plates (Corning) on a Kalypsys robotic system. Cell lines WAGA, MKL-1, MKL-2, MCC-13, MCC-26, UISO, HaCaT, HEK293T, CRL7250, and NIH-3T3 were screened against 2 small molecule annotated drug libraries NPC and MIPE in dose response (8 and 11 pt. respectively) measuring cell viability after 72 hours of incubation. […] A 1,536 pintool (Kalypsys) was used to transfer 23 nL of compound in DMSO to the 1,536-well assay plates. After 72 hr incubation at 37 degree celsius, 2.5 uL of CellTiter-Glo (Promega) was dispensed into each well using a BiorapTR. Plates were incubated at room temperature for 10 min, transferred to a ViewLux (PerkinElmer) and the luminescence was recorded using an exposure time of 2 seconds. Relative luminescence units (RLUs) were normalized to in-plate controls (no cells as a positive (cytotoxicity) control, DMSO as negative control) and the normalized data was processed using NCATS in-house software.
# % is set by controls: 0 for no effect and ±100 for the full control effect; potency is the fitted concentration of half-maximal effect.
SMILES,"activity change, negative = cytotoxicity",Potency
CC(C)(C)[C@H](NC(=O)c1ccc(N)c(Cl)c1)C(=O)N1CCC[C@@H]1C(=O)N[C@H](C#N)CC(=O)O,-4.4% [at 4.84 µM] (inactive),–
CN1[C@H]2CC(OC(=O)[C@@H](CO)c3ccccc3)C[C@H]1[C@H]1O[C@H]12 (stereo not given in full),-7.49% [at 16.1 µM] (inactive),–
CCCCOc1ccc(C(=O)Nc2ccc(F)cc2F)cc1,-1.95% (inactive),–
Cc1cc(Nc2ncc3c(n2)N(C)C(=O)N(c2cc(NC(=O)c4cccc(C(F)(F)F)c4)ccc2C)C3)n(C)n1,–,1.18 µM (active)
CC(=CC(=O)Nc1ccccc1C(=O)O)c1ccc2ccccc2c1,-1.25% (inactive),–
C[C@H]1C[C@H]2[C@@H]3CCC4=CC(=O)C=C[C@]4(C)[C@@H]3C(=O)C[C@]2(C)[C@@]1(O)C(=O)CO,-8.36% (inactive),–
C=C1C[C@@]2(O)O[C@@]3(C[C@H]2C(C)C)[C@H](C)CC[C@H]13,-5.57% (inactive),–
C[C@@H](NCc1cc2ccccc2[nH]1)c1cccc2ccccc12,5.63% (inactive),–
O=C(C=CC=Cc1ccc2c(c1)OCO2)N1CCCCC1,-3.48% (inactive),–
CC(C=CC1=C(C)CCCC1(C)C)=CC=CC(C)=CC(=O)Nc1ccc(O)cc1,-8.58% [at 92.7 µM] (inactive),–
O=C(O)[C@H](CC(=O)N1C[C@@H]2CCCC[C@H]2C1)Cc1ccccc1,-7.12% (inactive),–
COc1cc(OC)c(NC(=O)Nc2cc(C)on2)cc1Cl,-8.64% (inactive),–
CC(=O)C1=C(O)C=C2Oc3c(C(C)=O)c(O)c(C)c(O)c3C2(C)C1=O (stereo not given),-2.03% (inactive),–
O=C(O)C=Cc1ccc(Cn2ccnc2)cc1,-8.5% (inactive),–
c1ccc2c(Oc3nc(Nc4ccc(N5CCOCC5)cc4)c4ncn(C5CCCCC5)c4n3)cccc2c1,1.28% (inactive),–
CC(C=CC=C(C)C=CC1=C(C)CCCC1(C)C)=CC=CC=C(C)C=CC=C(C)C=CC1=C(C)CCCC1(C)C,-0.329% (inactive),–
O=C(Nc1ccc(Oc2ccnc3[nH]ccc23)c(F)c1)c1cccn(-c2ccc(F)cc2)c1=O,5.82% (inactive),–
NC(=O)c1ncn([C@@H]2O[C@H](CO)[C@@H](O)[C@@H]2O)c1N,-1.24% (inactive),–
NS(=O)(=O)OC[C@@H]1C[C@@H](n2ccc3c(N[C@H]4CCc5ccccc54)ncnc32)C[C@H]1O,–,2.09 µM (active)
Nc1ccc(C(=O)Nc2cccc(-c3nc(N4CCOCC4)c4oc5ncccc5c4n3)c2)cn1,-4.69% (inactive),–

SMILES,"activity change, negative = cytotoxicity",Potency
Oc1ccc([C@@H]2Oc3ccc(O)cc3[C@@H]3CCC[C@@H]32)cc1,-16.3% (inactive),–
OCC(O)C(O)C(O)CO (stereo not given),-12.6% (inactive),–
O=C(C=CC#Cc1cccc(NS(=O)(=O)c2ccccc2)c1)NO,–,18.7 µM (active)
CC(=O)ON=C1C(c2c(O)[nH]c3cc(Br)ccc23)=Nc2ccccc21,-24.2% (inactive),–
COC(=O)C1C2CC3c4[nH]c5cc(OC)ccc5c4CCN3CC2CC(OC(=O)c2cc(OC)c(OC)c(OC)c2)C1OC (stereo not given),-5.47% (inactive),–
C[N+](C)([O-])CCNc1ccc(NCC[N+](C)(C)[O-])c2c1C(=O)c1c(O)ccc(O)c1C2=O,-12.8% (inactive),–
CC(C)(O)[C@H]1CC[C@@](C)([C@H]2[C@@H](O)C[C@@]3(C)[C@@H]4C[C@H](O[C@@H]5O[C@H](CO)[C@@H](O)[C@H](O)[C@@H]5O)[C@H]5C(C)(C)[C@@H](O[C@@H]6OC[C@@H](O)[C@H](O)[C@@H]6O)CC[C@@]56C[C@@]46CC[C@]23C)O1,1.77% (inactive),–
Cc1cc(O)c2c(c1)C(=O)c1cccc(O)c1C2=O,5.44% (inactive),–
CN(C)c1ccc2cc(C(=O)N[C@@H](CCCN=C(N)CCl)C(=O)NCc3ccccc3)ccc2c1,-9.39% (inactive),–
CN(C)CCN1C(=O)c2cccc3cc(N)cc(c23)C1=O,-3.83% (inactive),–
N#Cc1ccc(COC[C@H]2O[C@@H](n3c(NCc4ccc(Cl)c(Cl)c4)nc4c(N)ncnc43)[C@@H](O)[C@@H]2O)cc1,-26.8% (inactive),–
CC(C)N1[N]C(=C2C=c3cc(O)ccc3=N2)c2c(N)ncnc21,–,14.8 µM (active)
CCOC(=O)[C@H](CCc1ccccc1)N[C@@H](C)C(=O)N1[C@@H](C(=O)O)C[C@H]2CCC[C@@H]21,-10.3% (inactive),–
O=C1c2c(O)cccc2[C@@H]([C@@H]2O[C@H](CO)[C@@H](O)[C@H](O)[C@H]2O)c2cc(CO)cc(O)c21,-2.12% (inactive),–
C[C@H](O)[C@@H]1C(=O)N2C(C(=O)O)=C(S[C@@H]3CN[C@H](CNS(N)(=O)=O)C3)[C@@H](C)[C@@H]12,-9.67% (inactive),–
Cc1onc(-c2ccccc2)c1C(=O)N[C@@H]1C(=O)N2[C@@H](C(=O)O)C(C)(C)S[C@@H]12,-5.22% (inactive),–
Cc1noc(-c2ccc(CSCCC(=O)O)cc2)c1NC(=O)OC(C)c1ccccc1Cl (stereo not given),-1.51% (inactive),–
Cn1cnc2c(F)c(Nc3ccc(Br)cc3F)c(C(=O)NOCCO)cc21,-6.04% (inactive),–
COc1ccc(CCC(=O)c2c(O)cc(O[C@@H]3O[C@H](CO)[C@@H](O)[C@H](O)[C@@H]3O[C@@H]3O[C@@H](C)[C@H](O)[C@@H](O)[C@@H]3O)cc2O)cc1O,-12.1% (inactive),–
Cc1cnc(Nc2ccc(N3CCN(C)CC3)cc2)nc1Nc1cccc(S(=O)(=O)NC(C)(C)C)c1,–,8.33 µM (active)

# — PubChem BioAssay (NCATS)
